According to PubChem BioAssay AID489028 (Sanford-Burnham Center for Chemical Genomics, 2010):
Screen size: about 10,000 compounds; about 5,600 (56%) were called active. Cut-off read from the data, not from the text of the source: active = inhibition above about 40%; inactive = the rest. The set was probably picked from earlier hits. These entries were drawn from the full list.

Molecular target: Protein Mdm4 (Homo sapiens) + E3 ubiquitin-protein ligase Mdm2 (Homo sapiens) (UniProt O15151+Q00987)
Sequence (O15151 whole entry, looked up): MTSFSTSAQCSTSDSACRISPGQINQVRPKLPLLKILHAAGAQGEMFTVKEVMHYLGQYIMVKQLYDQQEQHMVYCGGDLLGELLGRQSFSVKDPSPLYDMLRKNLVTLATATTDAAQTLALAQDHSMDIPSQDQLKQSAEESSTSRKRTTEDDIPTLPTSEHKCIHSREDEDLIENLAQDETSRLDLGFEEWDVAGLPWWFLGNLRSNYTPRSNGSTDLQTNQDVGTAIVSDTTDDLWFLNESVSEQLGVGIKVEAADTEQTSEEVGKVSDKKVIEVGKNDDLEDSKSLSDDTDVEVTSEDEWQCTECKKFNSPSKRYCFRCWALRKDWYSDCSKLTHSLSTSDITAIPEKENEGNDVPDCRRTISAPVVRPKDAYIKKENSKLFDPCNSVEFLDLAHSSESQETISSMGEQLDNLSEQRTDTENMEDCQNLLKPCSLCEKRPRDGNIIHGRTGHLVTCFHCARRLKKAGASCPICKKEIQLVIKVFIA
Sequence (Q00987 whole entry, looked up): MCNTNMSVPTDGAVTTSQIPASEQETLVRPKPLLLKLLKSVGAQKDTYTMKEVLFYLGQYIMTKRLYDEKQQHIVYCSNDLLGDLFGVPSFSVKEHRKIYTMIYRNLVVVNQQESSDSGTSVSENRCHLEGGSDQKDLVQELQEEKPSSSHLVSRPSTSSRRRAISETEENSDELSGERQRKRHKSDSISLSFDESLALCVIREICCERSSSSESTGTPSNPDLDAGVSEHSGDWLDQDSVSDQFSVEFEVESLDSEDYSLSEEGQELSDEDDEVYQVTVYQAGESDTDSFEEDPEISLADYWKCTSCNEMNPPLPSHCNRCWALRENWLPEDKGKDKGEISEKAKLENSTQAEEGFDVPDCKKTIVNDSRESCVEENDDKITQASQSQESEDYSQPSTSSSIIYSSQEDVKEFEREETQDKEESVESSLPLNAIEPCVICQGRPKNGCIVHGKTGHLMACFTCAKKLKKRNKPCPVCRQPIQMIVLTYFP
Assay: inhibition of human Mdm2/MdmX pairing – luminescence, single concentration, confirmation (AID 489028)
Conditions: Mdm2-MdmX binding, luminescent assay; at 8 µM; stronger effect = higher value

| Structure (SMILES) | inhibition |
| --- | --- |
| O=C(Nc1nnc(-c2ccccc2F)s1)c1ccccc1F | -82.2% (inactive) |
| O=C(/C=C/Sc1ncn[nH]1)c1ccc(Cl)cc1 | 80.4% (active) |
| N#Cc1c(NC(=O)CSc2nc3ccccc3c(=O)n2Cc2ccco2)sc2c1CCCC2 | 36.7% (inactive) |
| O=C1c2ccccc2C2=Nc3ccccc3SC(c3ccccc3F)C12 (centres undefined) | 23.8% (inactive) |
| O=C(NC(=O)c1ccccc1N1CCCCC1)Nc1ccc(Br)cc1 | 54.9% (active) |
| CCN(CCCNC(=O)c1ccc2c(c1)NC(=O)CN2C)c1cccc(C)c1 | 20.2% (inactive) |
| N=c1c2c(-c3ccccc3)c(-c3ccccc3)n(Cc3ccccc3)c2ncn1CCCO | 62.9% (active) |
| COc1ccc2sc(-c3ccccc3OC)c(-c3ccc(OCCN4CCCC4)cc3)c2c1 | 5.35% (inactive) |
| O=C(Oc1c(-c2ccco2)oc2ccccc2c1=O)c1cccnc1 | 37.6% (inactive) |
| Cc1ccc(-c2nc3ccccc3[nH]2)cc1NC(=O)c1sc2ccccc2c1Cl | 57.4% (active) |
| Oc1cccc(/C=N/Nc2ccc(Cl)nn2)c1O | 61.2% (active) |
| Oc1ccccc1C1=NN(c2ccccc2)C(c2ccccc2)C1 (centres undefined) | 8.55% (inactive) |
| O=C1Nc2cc(C(=O)N3CCC(N4CCCCC4)CC3)ccc2S/C1=C\c1ccccc1 | 27.8% (inactive) |
| O=C(CCNC(=O)c1ccc(Cl)cc1)NC1CCCc2ccccc21 (centres undefined) | 57.9% (active) |
| Cc1cccc(-c2nc3ccc(C(=O)NCCN4CCN(C)CC4)cc3nc2-c2cccc(C)c2)c1 | 28.6% (inactive) |
| Clc1ccc2c(c1)C1=C(C(c3ccncc3)O2)C(c2ccc(Br)cc2)n2ncnc2N1 (centres undefined) | 25.8% (inactive) |
| CCOc1ccccc1NC(=O)Cn1nnc(C(=O)NCc2cccs2)c1N | 52.7% (active) |
| O=C(CC(O)(C(F)(F)F)C(F)(F)F)Nc1ccc(Cl)c(Cl)c1 | 95.7% (active) |
| C=CCn1c(C)cc(C2=NNC(=NCC)SC2)c1C | 98.1% (active) |
| Cc1oc2c(c1C(=O)N1CCOCC1)C(=O)c1ccccc1C2=O | 62.5% (active) |
| Oc1ccc(N=Nc2nccs2)c(O)c1 | 35% (inactive) |
| Cc1ccc2[nH]c(=O)c(CN(CCCN(C)C)C(=O)Nc3cccc(Cl)c3)cc2c1 | 44.1% (active) |
| COc1ccc(C2CC(c3ccccc3)=NN2C(=O)c2ccc(Cl)c([N+](=O)[O-])c2)cc1 (centres undefined) | 46.1% (active) |

| Structure (SMILES) | inhibition |
| --- | --- |
| Cc1ccsc1C(=O)OCC(=O)c1cc(C)n(CC2CCCO2)c1C (centres undefined) | 94.5% (active) |
| COc1cc(NC(=O)c2[nH]cnc2C(N)=O)cc(C(=O)Nc2cccc(C(F)(F)F)c2)c1 | 63.5% (active) |
| COc1ccc(C(C(=O)NC2CCCCC2)N(C(=O)CCl)c2ccccc2Cl)cc1 (centres undefined) | 100% (active) |
| CN1CCN(CCCNC(=O)c2ccc(/C=C3\Oc4ccccc4N(Cc4ccc(Cl)cc4)C3=O)cc2)CC1 | 55% (active) |
| COc1ccc2sc(-c3ccc(S(C)(=O)=O)cc3)c(C#Cc3cncn3C)c2c1 | 60.5% (active) |
| Cc1cccc(NC(=O)Nc2cccc(Oc3c(F)c(F)c(F)c(F)c3F)c2)c1 | 73% (active) |
| Cc1ccc(-c2cn3cc(C)ccc3n2)cc1 | 81.3% (active) |
| O=[N+]([O-])c1cc(S(=O)(=O)Nc2cccc(Cl)c2)ccc1N=Nc1c(O)[nH]c2ccccc12 | 5.3% (inactive) |
| CN(c1ccccc1)S(=O)(=O)c1cc(C(=O)N2CCN(c3ncccn3)CC2)ccc1Cl | 50.1% (active) |
| CC(C)n1cnc2c(Nc3cccc(Cl)c3)nc(N(CCO)CCCO)nc21 | 60.8% (active) |
| O=S(=O)([N-]c1nc2ccccc2nc1-[n+]1ccc(Cc2ccccc2)cc1)c1ccc(Br)s1 | 60% (active) |
| COc1cccc(/C=N/NC(=O)c2[nH]nc3c2CCc2ccccc2-3)c1O | 83.7% (active) |
| Cc1nc2ccccc2nc1N/N=C/c1ccc(O)cc1O | 61.6% (active) |
| Cc1ccc(CS(=O)(=O)c2ncc(Cl)c(C(=O)Nc3nnc(C)s3)n2)cc1 | 96.5% (active) |
| CC(=O)/C(=N\Nc1ccc(Cl)cc1Cl)Sc1cccc2cccnc12 | 63% (active) |
| CCCc1ccc(OCC(=O)NNC(=S)NC(=O)c2ccco2)cc1 | 23.9% (inactive) |
| CCCCn1c(-c2cccc(C)c2)nc2cc3[nH]c(=O)c(C(C)C)nc3cc21 | 38% (inactive) |
| CC[C@]1(C(=O)OC)[C@H]2C(=O)N(Cc3ccccc3)C(=O)[C@H]2[C@H]2CN=C(SCc3ccc(Cl)cc3)N21 | 99.7% (active) |
| Cc1ccc(OCCOCCOc2ccc(Br)cc2/C=N\NC(=O)c2ccncc2)cc1 | 68% (active) |
| Cc1c(C(=O)N/N=C/c2ccccc2)[nH]c2c([N+](=O)[O-])cccc12 | 62.2% (active) |
| OCCNc1nc(Nc2ccc(Cl)c(Cl)c2)nc2ccccc12 | 69.5% (active) |
| O=c1[nH]c(CCl)nc2cc(-c3ccc(Cl)cc3)sc12 | 7.45% (inactive) |
| Cc1cccc2sc(N(CCCN(C)C)C(=O)CCS(=O)(=O)c3ccccc3)nc12 | 52% (active) |

| Structure (SMILES) | inhibition |
| --- | --- |
| CCN(CC)CCC(c1ccc2c(c1)OCO2)c1c(OC)cc(OC)c2c(-c3ccccc3)cc(=O)oc12 (centres undefined) | 29.8% (inactive) |
| COc1cccc2sc(N(CCCN(C)C)C(=O)CCS(=O)(=O)c3ccccc3)nc12 | 48% (active) |
| Cc1[nH]c(C)c(S(=O)(=O)N2CCN(c3cccc(C(F)(F)F)c3)CC2)c1C(=O)N1CCCCC1 | 52.8% (active) |
| Cn1c(C(=O)NCCCN2CCN(c3cccc(Cl)c3)CC2)cc2c(=O)n(C)c3ccccc3c21 | 37.8% (inactive) |
| COc1ccc(-c2cc(C(F)(F)F)nc(S(C)(=O)=O)n2)cc1OC | 56.1% (active) |
| CC(=O)Nc1ccc(NC(=O)C(C)OC(=O)c2ccccc2C(=O)c2ccc(Cl)c([N+](=O)[O-])c2)cc1 (centres undefined) | 84.5% (active) |
| COc1ccc(-c2nnc(SC(=O)N3c4ccccc4Sc4ccccc43)o2)cc1 | 31.4% (inactive) |
| CCOc1ccc(S(=O)(=O)Nc2cccc(C(=O)NCC3(N4CCCCC4)CCCCC3)c2)cc1 | 78.6% (active) |
| O=C(CSc1nc(Nc2ccccc2)nc(N2CCOCC2)n1)Nc1cc(Cl)ccc1O | 35% (inactive) |
| COc1ccc(CNC(=O)C[C@H]2C[C@H](C(=O)N3CCOCC3)[C@@]3(CCC4CCCC4)c4[nH]c5ccc(Cl)cc5c4CCN3C2=O)cc1OC | 49.1% (active) |
| COc1cccc(-n2c(SCC(=O)NC3CCCCC3)nc3n[nH]c(C)c3c2=N)c1 | 51.4% (active) |
| CN(Cc1ccccc1)CC(O)COc1ccc(CNCc2cc3ccccc3s2)cc1 (centres undefined) | 32.6% (inactive) |
| CC(=O)c1ccc(Oc2cc(C)nc(-n3nc(C)cc3C)n2)cc1 | 51.8% (active) |
| CC[C@]1(O)C[C@@H]2CN(CCc3c([nH]c4ccccc34)[C@@](C(=O)OC)(c3cc4c(cc3OC)N(C)[C@H]3[C@@](O)(C(=O)OC)[C@H](OC(C)=O)[C@]5(CC)C=CCN6CC[C@]43[C@@H]65)C2)C1 | 72.5% (active) |
| Cc1c(C(=O)Nc2cccc(Cl)c2)cn2c(nc3ccccc32)c1C#N | 9.95% (inactive) |
| CC1(C)Cc2nc3sc4c(SCC(=O)NC(c5ccccc5)c5ccccc5)ncnc4c3cc2CO1 | 2.85% (inactive) |
| CC1CCCCC1NC(=O)/C(C#N)=C/C=C/c1ccccc1[N+](=O)[O-] (centres undefined) | 93% (active) |
| Oc1ccc(Br)cc1/C=N/Nc1ccccn1 | 87.7% (active) |
| Cc1cccc(-c2oc3ccc(-c4ccc5c(c4)OCO5)cc3c2C#Cc2cncn2C)c1 | 30.1% (inactive) |
| Cc1ccc(C(=O)NNC(=O)c2cc3cc4ccccc4nc3s2)cc1 | 26.1% (inactive) |
| N#Cc1ccc(C(=O)Nc2cccc3cccnc23)c(F)c1 | 1.3% (inactive) |
| COc1ccc2[nH]c(=O)c(CN(Cc3cccnc3)S(=O)(=O)c3ccccc3F)cc2c1 | 57.4% (active) |
| COc1ccc(C(=O)O/N=C(\N)Cc2ccc(Cl)cc2Cl)cc1OC | 97.6% (active) |

| Structure (SMILES) | inhibition |
| --- | --- |
| O=C(CCCN1C(=O)/C(=C\c2ccco2)SC1=S)Nc1cccc2ccccc12 | 94.5% (active) |
| CCC1CCCCN1CCCNC(=O)c1cc2c(Cl)nc3ccccc3c2s1 (centres undefined) | 26% (inactive) |
| CN(C)CCCn1c(=O)n(Cc2ccccc2)c(=O)c2c3c(sc21)CCCCC3 | 37.5% (inactive) |
| C[C@@H](NC(=O)OC(C)(C)C)c1nnc(S(=O)(=O)Cc2ccccc2)o1 | 54% (active) |
| O=[N+]([O-])c1ccccc1S(=O)(=O)Nc1cccc2cccnc12 | 64.5% (active) |
| O=C(Nc1ccc(-c2csc(Nc3cccc(C(F)(F)F)c3)n2)cc1)c1cccc(C(F)(F)F)c1 | -10.4% (inactive) |
| Cc1nc(SCC(=O)Nc2cc(C)on2)c2c(C)c(C)sc2n1 | 27.6% (inactive) |
| CC(=O)N1CCc2c(sc(NC(=O)CCS(=O)(=O)c3ccccc3)c2C#N)C1 | 45.3% (active) |
| Cn1nc(-c2ccccc2)c(CSc2cccc(Cl)c2)c1Cl | 48.5% (active) |
| CC(=O)Nc1nc(C)c(-c2csc(Nc3ccc(S(N)(=O)=O)cc3)n2)s1 | 44.5% (active) |
| COc1ccccc1-n1nnnc1S(=O)(=O)Cc1ccc(Cl)cc1 | 74.9% (active) |
| CCN1CCN(c2ccc(S(=O)(=O)N3CCCCC3)cc2NC(=O)Cc2c(Cl)cccc2Cl)CC1 | 30.6% (inactive) |
| Cc1cc(C)c2c(-c3ccc(F)cc3)c(C#N)c(=O)n(C)c2n1 | 12% (inactive) |
| O=C1N/C(=C/c2cccn2-c2ccccc2)C(=O)N1c1cccc(Cl)c1 | 59.4% (active) |
| Nc1nonc1-c1nc2ccccc2n1Cc1ccc(F)cc1 | 63.5% (active) |
| COc1ccc(NC(=O)c2cc(-c3cc(OC)c(OC)c(OC)c3)nc3ccccc23)c(OC)c1 | 57% (active) |
| CC12CCC(C(=O)N(NC(=O)c3ccccc3O)C1=O)C2(C)C (centres undefined) | 11.2% (inactive) |
| Cc1nnc(NC(=O)Nc2ccc(Cl)c(Cl)c2)s1 | 86.5% (active) |
| CCN1CCN(CCNC(=O)c2ccc(/C=C3/Sc4ccccc4N(Cc4cccc(C)c4)C3=O)cc2)CC1 | 81.8% (active) |
| CN(C)CCCN(C(=O)c1ccc(S(=O)(=O)N2CCCCCC2)cc1)c1nc2cc3c(cc2s1)OCCO3 | 29.6% (inactive) |
